# Compound activity as filed in PubChem.
# Sampled rows, rich in hits. Any-hit rate of the full collection: about 6.3%.
# MPTP block = inhibitors of mitochondrial permeability transition pore. isolated mouse mitochondria, Ca2+ swelling absorbance, 30 min. inhibition, % at 10 µM. 360,000 compounds, 1.4% hits;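 active means inhibition of 50% or more, scaled per plate between neutral and stimulator controls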;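 further: 0% = DMSO wells given calcium and 100% = 1 mM EGTA wells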
# Mdm2-MdmX inh = inhibitors of human Mdm2/MdmX interaction | O15151+Q00987 | SaOS-2 split-luciferase Mdm2/MdmX complementation, luminescence | inhibition, % at 8 µM | 330,000 compounds, 3% hits;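 active means inhibition of at least 50% at 8 µM in the primary screen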
# TIM10 inh = growth inhibitors of TIM10 yeast strain. S. cerevisiae TIM10 strain growth, BacTiter-Glo luminescence, 24 h. inhibition, % at 10 µM. 330,000 compounds, 1.4% hits. AID 463195;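 active means inhibition of 40% or more at the single tested concentration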;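 further: wild-type TIM10 isogenic control strain grown at permissive 25 °C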
# tim10-1 inh = growth inhibitors of tim10-1 mutant yeast; S. cerevisiae tim10-1 ts strain growth, BacTiter-Glo, 24 h; inhibition, % at 20 µM; 330,000 compounds, 2.2% hits; AID 463190;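 active means inhibition of at least 40%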;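 further: mutant grown at 25 °C; 0% = DMSO wells with yeast and 100% = wells holding no yeast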
# tim23-1 inh = inhibits growth of tim23-1 mutant yeast; 330,000 compounds, 1.3% hits; S. cerevisiae tim23-1 growth, BacTiter-Glo luminescence, 24 h; inhibition, % at 20 µM;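 active means growth inhibition of the mutant yeast at or above 50%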;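 further: temperature-sensitive mutant grown at 25 °C; plate controls were DMSO-treated mutant yeast for no effect and medium wells lacking yeast for full effect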
# tim10-1 confirm = confirmation of tim10-1 mutant yeast growth inhibitors; shares compounds with tim10-1 inh; S. cerevisiae tim10-1 ts strain growth, BacTiter-Glo, 24 h; inhibition, % at 20 µM; 7,400 compounds, 56% hits;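 active means inhibition of yeast growth at or above a set limit in either of two repeat tests at 20 µM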;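 further: tim10-1 mutant grown at permissive 25 °C to find synthetic lethal compounds; 0% = DMSO yeast wells and 100% = medium wells without yeast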
# tim10 confirm = confirmation of TIM10 yeast growth inhibitors. 4,600 compounds, 63% hits. inhibition, % at 10 µM. shares compounds with TIM10 inh. S. cerevisiae tim10 strain growth, BacTiter-Glo luminescence, 24 h. AID 463215;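 active means inhibition of yeast growth at or above a set limit in either of two replicates at 10 µM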;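 further: this counterscreen used the strain with wild-type TIM10; 0% = yeast with DMSO and 100% = medium wells lacking yeast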
# tim23-1 confirm = confirmation of tim23-1 mutant yeast growth inhibitors | shares compounds with tim23-1 inh | inhibition, % at 20 µM | 4,400 compounds, 83% hits | S. cerevisiae tim23-1 growth, BacTiter-Glo luminescence, 24 h;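 active means inhibition above about 39% in either of two replicate wells at 20 µM, limit read from the data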;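 further: temperature-sensitive tim23-1 mutant grown at 25 °C; 0% = DMSO wells with yeast and 100% = medium wells without yeast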
# The depositor's hits bear a star; x = no result given.
SMILES,MPTP block,Mdm2-MdmX inh,TIM10 inh,tim10-1 inh,tim23-1 inh,tim10-1 confirm,tim10 confirm,tim23-1 confirm
Fc1cccc(Cc2c(C3CCCCC3)nc3c4ccccc4ccn23)c1,3,x,x,x,x,x,x,x
COc1ccc(/C=C\c2nc(=O)c3ccccc3o2)cc1,1,-42,42*,55*,78*,46*,35*,71*
Cc1cccc(C(=O)O/N=C(\N)Cc2cccc3ccccc23)c1,-2,39,77*,43*,81*,30*,84*,64*
O=C(Nc1ccc(O)c2c(=O)cc(-c3ccccc3Cl)oc12)c1ccccc1Cl,-1,-4,2,10,-18,x,x,x
C[C@H](O)CNC(=O)c1[nH]cnc1C(=O)Nc1cccc(Cl)c1,0,x,x,x,x,x,x,x
Cc1cccc(Nc2nc(-c3ccc(O)cc3O)cs2)n1,3,-86,33,43*,87*,38*,x,72*
CCNC(=O)C1(C)CCCN(C(=O)CCc2cccs2)C1 (stereo unspecified),-2,x,x,x,x,x,x,x
Cc1ccc(-c2cc(C(=O)N3CCN(c4ccc(F)cc4)CC3)c3ccccc3n2)o1,-2,11,27,44*,51*,26,x,44*
S=C(Nc1cc(Cl)ccc1Oc1ccccc1)N1CCN(c2ccccn2)CC1,-1,x,x,x,x,x,x,x
COc1ccc(-c2nc(-c3cccs3)c(-c3cccs3)[nH]2)cc1O,0,24,26,52*,74*,34*,x,71*
COC(=O)c1cc(-c2ccc(NC(C)=O)cc2)nc2ccccc12,1,27,36,50*,53*,38*,x,57*
O=C(Nc1cccnc1)c1ccc(N2CCOCC2)c([N+](=O)[O-])c1,0,-3,-4,-7,-12,x,x,x
CCOC(=O)C1(C)CCCN(C(=O)c2cc(C)oc2C)C1 (stereo unspecified),-1,x,x,x,x,x,x,x
CCN1CCN(c2cc(C)c3cc(NC(=S)NCCN(C)C)ccc3n2)CC1,-1,-12,-1,-15,-19,x,x,x
CCNC(=O)C1CCCN(C(=O)c2cc(C)oc2C)CC1 (stereo unspecified),0,x,x,x,x,x,x,x
Cc1ccc(S(=O)(=O)Nc2ccc(S(=O)(=O)Nc3nccs3)cc2)c([N+](=O)[O-])c1,0,19,52*,54*,50*,55*,47*,52*
CCOC(=O)Cc1csc(NC(=S)NC(=O)CC(C)C)n1,2,8,42*,50*,55*,47*,39*,56*
OCC[C@@H]1C[C@H](O)[C@@H](O)[C@@]2(OCc3cc(C(F)(F)F)ccc32)O1,0,x,x,x,x,x,x,x
Cc1cccc(N/N=C/c2ccc(O)c(O)c2O)c1,4,-1,4,7,10,x,x,x
CN(C(=S)NC(=O)c1ccc(F)cc1)C1CCCCC1,-1,16,17,20,34,x,x,x
N#C/C(=C\c1ccccc1)C(=O)N(c1ccccn1)C1CCCCC1,0,13,58*,49*,71*,70*,67*,58*
CC(=O)c1ccc(N=Nc2ccc(C)cc2)cc1,-1,-77,22,13,23,x,x,x
COc1ccc(/C(N)=N/OC(=O)c2cccs2)cc1,2,-92,63*,43*,71*,60*,68*,88*
C[C@@H]1CN([C@H](C)CO)C(=O)CCCn2nncc2CO[C@H]1CN(C)C,0,x,x,x,x,x,x,x
CN(C)CCCNC(=O)c1ccc(-c2cc3nc(NCc4cccnc4)n(C)c(=O)c3s2)cc1,0,x,x,x,x,x,x,x
SMILES,MPTP block,Mdm2-MdmX inh,TIM10 inh,tim10-1 inh,tim23-1 inh,tim10-1 confirm,tim10 confirm,tim23-1 confirm
N#C/C(=C\c1ccc[nH]1)Sc1nc2ccccc2s1,0,12,14,42*,54*,30*,x,48*
O=C(NCC1CC1)C1Cc2c(-c3ccc4c(c3)OCO4)ccnc2O1 (stereo unspecified),0,x,x,x,x,x,x,x
C[C@H](CO)N1C[C@H](C)[C@H](CN(C)Cc2ccncc2)Oc2ncc(Br)cc2C1=O,0,x,x,x,x,x,x,x
O=C(/C(=C/O)N=Nc1ccccc1)c1ccc(Cl)cc1,0,35,58*,65*,79*,49*,56*,39*
COc1ccc(-c2cc(C(=O)N3CCN(c4ccccc4O)CC3)c3ccccc3n2)cc1,0,19,0,-10,0,x,x,x
Cc1ccc(O)c(Sc2cc(C)ccc2O)c1,3,35,27,47*,53*,28,x,45*
Cc1[nH]n(C(N)=S)c(=O)c1N=Nc1ccc([N+](=O)[O-])cc1Cl,9,8,23,45*,58*,52*,x,67*
S=C1NCCc2ccc(Cl)cc2C1c1ccccc1Cl (stereo unspecified),-1,4,47*,44*,59*,21,4,37
COC(=O)C[C@H]1CC[C@@H](NC(=O)Nc2cccc(OC)c2)[C@@H](CO)O1,0,x,x,x,x,x,x,x
O=C(Nc1cccc2c1CCCC2)c1cc(C2CCCCN2C(=O)CCCc2ccccc2)on1 (stereo unspecified),2,x,x,x,x,x,x,x
CC(C)[C@H](N[C@@H](C)c1ccccc1)c1c(O)ccc2ccccc12,2,24,22,45*,50*,35*,x,40*
Nc1ncnc(N)c1NC(=O)c1ccc(OCc2ccccc2)cc1,-1,x,x,x,x,x,x,x
Nc1c(N(CCCO)C(=O)CCCN2C(=O)c3cccc4cccc(c34)C2=O)c(=O)[nH]c(=O)n1Cc1ccccc1,-1,x,x,x,x,x,x,x
COc1ccccc1Cc1c(-c2cccc(Cl)c2)nc2ccc(Br)cn12,1,x,x,x,x,x,x,x
O=C(NC1CCCCCC1)c1ccc([N+](=O)[O-])s1,0,22,29,57*,63*,50*,x,48*
CCCN(c1ccc(C(=O)OC)cc1)S(=O)(=O)c1ccccc1,1,13,-24,-6,-18,x,x,x
COc1cc(OC)c2c(-c3cccc(-c4cccc(C)c4)c3)cc(=O)oc2c1,0,44,-25,1,21,x,x,x
CN(C)c1ccc(N=Cc2nc(-c3ccccc3)oc2OC(=O)c2cccc(Br)c2)cc1,-1,-157,5,12,17,x,x,x
O=C(NC(=S)NCCc1ccccc1)c1ccco1,0,3,48*,42*,56*,26,-15,48*
Cc1ccc(N(C)S(=O)(=O)c2cccc(C(=O)Nc3nc4ccccc4[nH]3)c2)cc1,0,49,34,41*,56*,42*,x,53*
COc1ccc(C(=O)Nc2ccccc2C(=O)N/N=C/c2ccncc2)cc1OC,-1,-22,33,43*,61*,55*,x,53*
